ChEMBL document CHEMBL3433997, “St. Jude Leishmania screening dataset” (2016)

molecular target: Glucose transporter (Leishmania mexicana) (UniProt O61059); assay: ST_JUDE_LEISH: Cytotoxicity at 2uM final concentration against transgenic Leishmania Mexicana promastigotes LmGT2 that are glucose transport deficient and complemented with the L. Mexicana glucose transporter 2. Activity is measured by DNA content using SYBR green in vitro; format: functional

Row | Compound | inhibition
1 | Cc1nc2ccc3ccc(CNc4ccc(C(=O)N[C@@H](CCC(=O)O)C(=O)N[C@@H](Cc5cccs5)C(=O)O)c(F)c4)cc3c2c(=O)[nH]1 | 6.36%
2 | O=C(NCCc1ccc(F)cc1)c1ccc(N2CCN(c3ccncc3)CC2)nc1 | -4.35%
3 | Oc1ccc(CCNc2nc(NCc3cccc(OCc4cccc(F)c4)c3)nc(N3CCNCC3)n2)cc1 | 1.08%
4 | Nc1nc(O)c2c(n1)CCc1c(Br)cccc1-2 | -1.14%
5 | COc1ccc2nccc([C@@H](O)CN3CCC(NCc4cc5ccccc5[nH]4)CC3)c2c1 | 4.85%
6 | c1ccc(Oc2ccc(Nc3ccnc4cc(-c5csc(CN6CCCCC6)n5)ccc34)cc2)nc1 | 0.89%
7 | Cc1c(-c2cccc(NC(=O)C(C)(C)Oc3ccc(Cl)cc3)c2)nc2ncccn12 | -3.03%
8 | COc1cccc(CNC[C@@H](O)[C@H](Cc2ccccc2)NC(=O)c2cc(NC(C)C)cc(N3CCCCS3(=O)=O)c2)c1 | 0.68%
9 | O=C(NC1CCN(c2ccnc3cc(Cl)ccc23)C1)c1ccc(F)cc1 (stereo not given) | 4.18%
10 | Cc1c(C(C)(C)C)ccc2nc(N)nc(N)c12 | 56.6%
11 | O=C(NCCN1CCCCC1)c1ccc(Nc2nccc(Nc3ccc(Oc4ccccc4)cc3)n2)cc1 | 16.6%
12 | O=C(Nc1cccc(OCc2ccccc2)c1)c1ccc(CN2CCC(Cc3ccccc3)CC2)cc1 | -0.42%
13 | NCCNc1ccc([N+](=O)[O-])cc1C(=O)Nc1cccc(Cl)c1 | 2.22%
14 | CC(=O)c1c(CC(=O)O)c2ccccc2n1O | 3.07%
15 | Cc1ccc2nc(C)cc(NC(=O)Nc3ccc(N(C)C)cc3)c2c1 | 7.68%
16 | COc1ccccc1C1CCN(C2CCC(NC(=O)/C=C/c3cc(C(F)(F)F)ccc3F)CC2)CC1 (stereo not given) | 3.14%
17 | NCC(=O)Nc1cccc(Nc2nccc(-c3c(-c4cccc(NC(=O)c5ccccc5)c4)nn4ccccc34)n2)c1 | 1.14%
18 | Cc1nnc2c(NC(=O)NC3CCCC3)cc3cc(-c4ccc(CN5CCN(C)CC5)cc4)ccc3n12 | 4.79%
19 | CCOC(=O)c1ccc(NC(=O)N(Cc2ccc(-c3cccc(CN4CCNCC4)c3)cc2)C2CCN(Cc3ccccc3)CC2)cc1 | 7.56%
20 | COc1ccc2nccc([C@@H](O)CN3CCC(NC(=O)/C=C/c4c[nH]c5c(C)cccc45)CC3)c2c1 | -5.23%

Row | Compound | inhibition
21 | CC[C@H](C)CNC(=O)c1cncc(-c2cccc(CNC3Cc4ccccc4C3)c2)c1 | -1.15%
22 | Cc1cccc2nc(-c3ccc(-c4ccc(CN5CCOCC5)cc4)cc3)[nH]c12 | 2.61%
23 | CC(C)Cn1c(Sc2ccc(C#N)c([N+](=O)[O-])c2)nnc1-c1ccc(N(C)C)cc1 | -4.37%
24 | COc1cc(Br)c(S(=O)(=O)n2cc(CN3CCC(N)CC3)c3cc(Cl)ccc32)cc1OC | 0.57%
25 | COc1ccccc1C1CCN(C2CCC(NC(=O)c3cc(-c4ccc(Cl)cc4)cs3)CC2)CC1 (stereo not given) | 0.71%
26 | CN1CCC(C(=O)N(Cc2ccc(-c3ccc(CNCCc4ccc(S(C)(=O)=O)cc4)cn3)cc2)Cc2cccc(F)c2)CC1 | 0.97%
27 | CCNS(=O)(=O)c1ccc(Oc2ccc([N+](=O)[O-])cc2)cc1 | -1.68%
28 | O=C(Nc1ccc(Cn2ncc(N3CCCNCC3)c(Cl)c2=O)cc1)Nc1ccc(OCc2ccccc2)cc1 | -1.2%
29 | COc1ccc(-c2cccc(NC(=O)c3cccc(Cl)c3)c2)cc1CN1CCN(C)CC1 | 7.77%
30 | CCCN(CCC)C(=O)c1cc(C(=O)N[C@@H](Cc2ccccc2)[C@H](O)CNC(C)(C)c2cccc(OC)c2)cc(N2CCCCS2(=O)=O)c1 | 2.14%
31 | CCCCc1nc2nc(N)nc(N)c2cc1CCC | 1.5%
32 | Cc1nccn1CCNC(=O)CN1CCC2(CCC1=O)CC(=O)c1ccccc1O2 (stereo not given) | 7.28%
33 | Cc1[nH]c(C)c(-c2ccc(Oc3cccc(Cl)c3)cc2)c(=O)c1Cl | 4.29%
34 | O=c1cc(NCCCNCc2cccc(OC(F)(F)C(F)F)c2)[nH]c2ccccc12 | 5.78%
35 | Cc1cc2nc(-c3ccc(/C=C/C(=O)NC4CCCCC4)cc3)[nH]c2cc1C | 1.51%
36 | N#Cc1ccc(C(=O)Nc2cc(-c3cccc(O)c3)cc3[nH]ncc23)cc1 | 0.89%
37 | CC(C)NCc1cccc(-c2ccc(-c3nc4cc(C(F)(F)F)ccc4[nH]3)cc2)c1 | 6.87%
38 | CC(=O)N1N=C(c2ccc(F)cc2)Sc2c1nc(-c1ccccc1)n2C(C)=O | 8.7%
39 | Cc1ccc(CN2CCCN(Cc3cccc(C(=O)Nc4ccc(C(C)(C)C)cc4)c3)CC2)s1 | 0.76%
40 | COc1ccc(C(=O)N[C@@H](CC(C)C)C(=O)NC2CC[C@@H](C)N(C(=O)Nc3ccc(Cl)cc3)CC2=O)cc1OCCN1CCOCC1 (stereo not given in full) | 5.16%
